Results on 12 compounds are retold here after PubChem BioAssay.

Active and inactive are the calls of the source. Unless noted, how the calls were made is not given here.

Assay [1] can be described thus: HepG2 liver cancer cell viability effects, profiling panel, resazurin fluorescence, 24 h, PK04 Diversity Set (AID 1172). Further: test concentration not given here. The settings on record: higher = more signal. (Alamar Blue is a resazurin reagent that responds to reducing activity.)
Assay [2] in a line: basal S. cerevisiae growth modulation, no modifier, primary screen, OD600, strain BY4716, 24 h, basal condition (AID 1173). The settings on record: OD600, 24 h, higher = more signal, called active from +8 up or from −8 down.
Assay [3] is described as follows: MM1S myeloma cell viability, profiling panel, resazurin fluorescence, basal, 24 h, PK04 Diversity Set (AID 1174).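 Further: MM1S multiple myeloma cell line; test concentration not given here.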 The settings on record: higher = more signal, called active from +8 up or from −8 down.
In assay [4] the target is Dihydroorotate dehydrogenase (quinone), mitochondrial (Plasmodium falciparum (isolate 3D7)) (UniProt Q08210). Nature of the assay: PfDHODH enzyme inhibitors, primary screen, biochemical, C-terminal His tag, absorbance 600 nm (AID 1175).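 Further: recombinant parasite enzyme with a five histidine tag at its C terminus; test concentration not given here.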 The settings on record: DCIP absorbance 600 nm, higher = more signal, called active from +8 up or from −8 down.
Assay [5] is described as follows: P. aeruginosa biofilm formation inhibitors, primary screen, strain PAO1, LB-PBS medium, absorbance 600 nm (AID 1176). Further: test concentration not given here. The settings on record: P. aeruginosa PAO1 growth/biofilm, A600, 12 h; higher = more signal.
Assay [6] in a line: S. cerevisiae RM11-1a growth modifiers, primary screen, strain RM11-1a, OD600, basal, 24 h (AID 1177).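 Further: cultures grown under basal conditions with no added stressor; test concentration not given here.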 The settings on record: OD600, 24 h, higher = more signal, called active from +8 up or from −8 down.
Assay [7] is described as follows: E. coli acrAB mutant growth effects, primary screen, E. coli filamentation inducers, strain DRC39, OD650, 24 h (AID 1178).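 Further: growth measured as culture turbidity by optical density at 650 nm; test concentration not given here.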 The settings on record: higher = more signal, called active from +8 up or from −8 down.
A short description of assay [8]: E. coli acrAB mutant growth effects, primary screen, E. coli filamentation inducers, strain DRC39, OD650, 48 h (AID 1179).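 Further: screen aims at cell division blockers that make cells filament.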 The settings on record: E. coli DRC39 delta-acrAB growth, higher = more signal, called active from +8 up or from −8 down.
Assay [9] in a line: RPMI8226 myeloma cell viability, profiling panel, resazurin fluorescence, basal, 24 h, PK04 Diversity Set (AID 1180).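 Further: RPMI8826 multiple myeloma cell line at 5000 cells per well; test concentration not given here.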 The settings on record: higher = more signal.
For assay [10], the target named is E3 ubiquitin-protein ligase XIAP (Homo sapiens) (UniProt P98170). The experiment in a line: XIAP binders, primary screen, biophysical, small-molecule microarray, fluorescence 635 nm (AID 1181).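 Further: score merges 667 nm emission and signal to noise over triplicate slides.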 The settings on record: small-molecule microarray binding, higher = more signal.
E3 ubiquitin-protein ligase XIAP (Homo sapiens), sequence (P98170 whole entry, looked up): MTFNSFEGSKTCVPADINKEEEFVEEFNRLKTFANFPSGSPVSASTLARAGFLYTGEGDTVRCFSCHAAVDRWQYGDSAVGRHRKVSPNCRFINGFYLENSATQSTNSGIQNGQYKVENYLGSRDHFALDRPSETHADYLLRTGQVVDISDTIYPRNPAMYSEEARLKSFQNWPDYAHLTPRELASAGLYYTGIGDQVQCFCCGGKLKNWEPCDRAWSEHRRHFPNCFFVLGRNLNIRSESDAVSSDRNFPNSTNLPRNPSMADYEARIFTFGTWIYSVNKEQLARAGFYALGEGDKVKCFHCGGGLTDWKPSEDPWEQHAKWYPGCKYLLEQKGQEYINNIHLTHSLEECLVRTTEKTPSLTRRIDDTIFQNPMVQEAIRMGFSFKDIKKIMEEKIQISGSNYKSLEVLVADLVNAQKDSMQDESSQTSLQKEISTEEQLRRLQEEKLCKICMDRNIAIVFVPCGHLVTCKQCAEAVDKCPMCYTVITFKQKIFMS

Dihydroorotate dehydrogenase (quinone), mitochondrial (Plasmodium falciparum (isolate 3D7)), sequence (Q08210 whole entry, looked up): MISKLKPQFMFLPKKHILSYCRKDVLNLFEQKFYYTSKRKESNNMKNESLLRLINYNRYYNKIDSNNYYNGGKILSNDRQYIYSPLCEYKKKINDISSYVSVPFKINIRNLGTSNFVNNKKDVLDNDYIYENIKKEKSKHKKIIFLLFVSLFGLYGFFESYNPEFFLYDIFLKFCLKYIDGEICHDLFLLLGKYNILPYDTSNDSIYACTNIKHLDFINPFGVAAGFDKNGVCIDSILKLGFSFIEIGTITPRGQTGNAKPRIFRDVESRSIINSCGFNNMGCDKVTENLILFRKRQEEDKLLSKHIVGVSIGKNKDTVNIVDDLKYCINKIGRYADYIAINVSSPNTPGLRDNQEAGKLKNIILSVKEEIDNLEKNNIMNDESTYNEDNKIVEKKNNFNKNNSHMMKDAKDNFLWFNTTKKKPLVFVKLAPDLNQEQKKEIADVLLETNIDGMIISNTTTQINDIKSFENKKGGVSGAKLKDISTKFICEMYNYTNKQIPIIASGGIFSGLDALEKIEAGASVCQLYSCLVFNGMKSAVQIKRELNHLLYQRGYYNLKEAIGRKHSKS

Regarding `CC(C)CON=C1C[C@@H](O)[C@@H](O)[C@@H]2[C@@H]3C(=O)N(C[C@@H]4CCCO4)C(=O)[C@@H]3CC[C@@H]12`, the z-score is -0.192 in assay [1]; 0.526 (inactive) in assay [2]; 0.22 (inactive) in assay [3]; 0.152 (inactive) in assay [5]; -0.541 (inactive) in assay [6]; 0.276 (inactive) in [7]. Moreover, the z-score was 0.663 (inactive) in assay [8] and 1.15 in assay [9]. In addition, the composite z-score was -0.223 (inactive) in assay [4] and -0.266 in assay [10].

In the case of `CO[C@H]1COC(=O)CC=C[C@@H](C)[C@H](OC)COC(=O)CCC[C@@H]1C`, the z-score in [1] was 0.855; in [2] it was -0.966 (inactive); in [3], 0.818 (inactive); in assay [5], -0.172 (inactive); in [6], -1.45 (inactive); in [7], 0.153 (inactive). Further, the z-score in [8] was 0.039 (inactive); in assay [9] it was 0.518. In addition, the values for the composite z-score in assay [4] and in [10] were -0.526 (inactive) and 0.523, respectively.

With `O=C1OCCC=C1C(O)CCc1ccccc1` (stereo not given), the z-score in [1] was 0.0362; in assay [2], -0.567 (inactive); in assay [3] it was -0.649 (inactive); in assay [5], -0.564 (inactive); in assay [6] it was -0.415 (inactive); in [7], 0.258 (inactive). In addition, the z-score in assay [8] is 0.137 (inactive); in assay [9] it was -0.573. Moreover, the composite z-score in [4] was -0.0757 (inactive); in assay [10], -0.202.

On to `COc1ccc(COC(=O)NN=C2C[C@@H](O)[C@@H](O)[C@@H]3[C@@H]4C(=O)N(C5CCCCC5)C(=O)[C@@H]4CC[C@H]23)cc1`, for which the z-score in [1] is -0.689; in assay [2] it was 1.07 (inactive); in assay [3], -1.15 (inactive); in assay [5], 1 (inactive); in [6], 0.335 (inactive); in [7], -0.189 (inactive). Moreover, the z-score in [8] is -0.582 (inactive); in assay [9] it was -0.363. The composite z-score in [4] is 0.608 (inactive); in assay [10], -0.267.

As for `O=C1[C@H]2[C@H]3[C@H](O)[C@H](O)CC(=NOCc4ccccc4)[C@H]3CC[C@H]2C(=O)N1Cc1ccc2c(c1)OCO2`, the z-score in assay [1] was 0.616; in assay [2] it was -0.0033 (inactive); in assay [3], 0.13 (inactive); in [5], -0.695 (inactive); in assay [6], 0.0065 (inactive); in [7], 0.698 (inactive). Besides, the figures for the z-score in [8] and in assay [9] were -1.38 (inactive) and 0.129, respectively. Moreover, the composite z-score in assay [4] was -0.51 (inactive); in [10] it was -0.0663.

As for `CCCNC(=O)OC[C@H]1O[C@H](c2ccccc2)C=C[C@@H]1Oc1ccc(OC)cc1`, the z-score in [1] was -0.889; in assay [2], -1.88 (inactive); in assay [3], -1.06 (inactive); in assay [5], -0.115 (inactive); in assay [6], -0.0966 (inactive); in assay [7] it was 0.507 (inactive). Moreover, the z-score in assay [8] is 0.342 (inactive); in [9], -0.35. Moreover, the figures for the composite z-score in assay [4] and in [10] were 0.152 (inactive) and -0.0629, respectively.

As for `C[C@H]1CC[C@H]2C(=O)O[C@H](COc3ccc(C(C)(C)C)cc3)CN2[C@@H]1c1ccc(Br)cc1`, the z-score in [1] was -0.158; in assay [2] it was -0.407 (inactive); in assay [3], 0.422 (inactive); in assay [5] it was -0.409 (inactive); in [6] it was -0.0809 (inactive); in [7], -1.42 (inactive). The z-score in assay [8] is -1.37 (inactive); in assay [9] it was 0.432. The composite z-score in assay [4] is 0.159 (inactive); in assay [10] it was -0.19.

On to `COc1cccc([C@@H]2Oc3ccc(OC)cc3C(=O)[C@H]2O)c1`, for which the z-score in [1] was 0.115; in assay [2], -8.27 (active); in [3], 0.0409 (inactive); in assay [5], -0.364 (inactive); in assay [6], -0.55 (inactive); in [7], -1.47 (inactive). The values for the z-score in assay [8] and in assay [9] were -2.37 (inactive) and 0.329, respectively. The composite z-score was -2.73 (inactive) in [4] and -0.0773 in assay [10].

On to `CON=C1[C@H]2CCn3c(=O)n(-c4ccccc4)c(=O)n3[C@H]2[C@H](O)[C@@H]2O[C@H]12`, for which the z-score is 0.348 in assay [1]; -1.45 (inactive) in assay [2]; 0.333 (inactive) in assay [3]; 0.335 (inactive) in assay [5]; -2.21 (inactive) in assay [6]; 0.0966 (inactive) in assay [7]. The z-score in assay [8] is -1.03 (inactive); in assay [9], 0.116. Further, the values for the composite z-score in assay [4] and in assay [10] were -0.984 (inactive) and 0.0159, respectively.

With `CCOC(=O)[C@H](Cc1ccccc1)NC(=O)CCC1CC(OC(=O)NCCc2ccc(F)cc2)CC2(CCCC(COC(=O)NCC3CCCCC3)O2)O1` (stereo not given in full), the z-score in assay [1] was 0.211; in assay [2], -0.362 (inactive); in assay [3] it was 0.368 (inactive); in [5] it was 0.781 (inactive); in assay [6], 0.869 (inactive); in [7], 0.828 (inactive). Also, the figures for the z-score in [8] and in [9] were 1.21 (inactive) and 0.772, respectively. Moreover, the figures for the composite z-score in assay [4] and in assay [10] were -0.189 (inactive) and -0.0009, respectively.

As to `CC(CCN1CCCCc2nc(C)c(C)cc21)=NO[C@@H](C)c1cn([C@H](CO)Cc2ccccc2)nn1`, the z-score in assay [1] was -0.841; in assay [2], 0.102 (inactive); in assay [3], -1.85 (inactive); in assay [5], -0.631 (inactive); in [6], 0.736 (inactive); in assay [7], 0.882 (inactive). Moreover, the z-score in assay [8] was 1.46 (inactive); in assay [9], -0.483. Also, the composite z-score in assay [4] is -1.55 (inactive); in assay [10] it was -0.127.

In the case of `O=C(C=Cc1ccc2c(c1)OCO2)c1ccc(F)cc1`, the z-score in assay [1] was -0.214; in [2], -10.1 (active); in assay [3], -0.194 (inactive); in [5], -0.245 (inactive); in [6] it was -0.31 (inactive); in [7], 0.264 (inactive). The z-score in assay [8] was -0.423 (inactive); in [9] it was -0.538. The composite z-score in assay [4] was 0.184 (inactive); in assay [10], -0.176.
